For orientation: AC50 means the concentration giving half of the maximal activity seen.

Records with an inconclusive call do not appear. Calls of active or inactive are those of the source. Rule for the calls, unless noted: active = hit-call score of the fitted dose curve at least 0.9, where 1 is the maximum; inconclusive = response in the unintended direction; inactive = score below 0.9. Where a SMILES comes first, the peptide text is derived from it. [ ]: non-standard residue; d: D form. pGlu = O=C1CC[C@@H](C(=O)O)N1; Thz = O=C(O)[C@@H]1CSCN1

Assay [1] can be described thus: TOX21_p53_BLA_p2_viability: Viability Assessment in the Tox21 HCT-116 p53 Agonism Beta-lactamase Assay, Phase 2 (AID 2283591).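 Note: compound exposure lasted 16 h at 37 °C; actives lower the ATP signal meaning cytotoxicity.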 The method, boiled down:
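HCT-116 p53-bla cells (4000/well) rested 5 h at 37C, then received compounds in DMSO (217-fold dilution) for 16 h at 37C, 5% CO2. After the CCF4 read, CellTiter-Glo was added; ATP luminescence was read after 30 min at room temperature.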

Assay [2] concerns the target Cellular tumor antigen p53 (Homo sapiens) (UniProt P04637). The assay is described as follows: TOX21_p53_BLA_p2_ratio: Tox21 HCT-116 p53 Agonism Beta-lactamase Assay, Ratio, Phase 2 (AID 2283592). In outline: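 Plated HCT116 p53-bla cells (4000/well) received compound after 5 h, then 16 h at 37C/5% CO2. CCF4-AM added, 2 h RT. Ratio of 460 to 530 nm emission taken as the p53 reporter signal.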

Assay [3] has the same target. The assay is described as follows: TOX21_p53_BLA_p3_ratio: Tox21 HCT-116 p53 Agonism Beta-lactamase Assay, Ratio, Phase 3 (AID 2283596). In outline: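 Cells were seeded at 4000/well, rested 5 h at 37C, then dosed with DMSO compound solutions (217-fold dilution) for 16 h. CCF4-AM substrate was loaded for 2 h at room temperature, and the 460/530 nm emission ratio was fitted for gain of signal versus DMSO.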

Assay [4] is described as follows: TOX21_p53_BLA_p4_viability: Viability Assessment in the Tox21 HCT-116 p53 Agonism Beta-lactamase Assay, Phase 4 (AID 2283597).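 Note: hits lower the luminescence signal meaning cytotoxicity.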 In outline: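 Readout: ATP luminescence (CellTiter-Glo), measured 30 min after reagent addition at RT. The reagent followed a 2 h CCF4-AM incubation, and the cells had been exposed to compound for 16 h at 37C.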
For assay [5], the target named is Cellular tumor antigen p53 (Homo sapiens) (UniProt P04637). The assay is described as follows: TOX21_p53_BLA_p5_ratio: Tox21 HCT-116 p53 Agonism Beta-lactamase Assay, Ratio, Phase 5 (AID 2283599). In outline:
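HCT-116 cells carrying a p53-inducible beta-lactamase reporter were seeded at 4000 cells/well and dosed after 5 h with compound in DMSO (217-fold dilution). After 16 h at 37C, CCF4-AM substrate was added for 2 h, and the 460/530 nm emission ratio was scored as gain-of-signal versus DMSO.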

The target is the same in assay [6]. The assay is described as follows: TOX21_p53_BLA_p4_ratio: Tox21 HCT-116 p53 Agonism Beta-lactamase Assay, Ratio, Phase 4 (AID 2283601). The method, boiled down:
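HCT116 cells carrying an inducible beta-lactamase reporter were plated at 4000 cells/well, rested 5 h, then exposed to compounds in DMSO (217-fold dilution) for 16 h at 37C. CCF4-AM substrate was loaded 2 h at room temperature; 460/530 nm emission ratio scored gain-of-signal versus DMSO.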

Assay [7] is described as follows: TOX21_p53_BLA_p5_viability: Viability Assessment in the Tox21 HCT-116 p53 Agonism Beta-lactamase Assay, Phase 5 (AID 2283600). The method, boiled down:
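Workflow: seed 4000 cells per well, wait 5 h, add compounds (DMSO, 217-fold dilution), incubate 16 h, load CCF4-AM 2 h, add CellTiter-Glo, read luminescence after 30 min.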

Assay [8] in a line: CCTE_Harrill_HTTr_Viability_MCF7: CCTE's 6-hour Cell Viability Assessment for the High-Throughput Transcriptomics (HTTr) Platform, in MCF-7 cells cultured in DMEM + 10% fetal bovine serum, Harrill Lab (AID 2284010; active = hit-call score of the fitted dose curve at least 0.9, where 1 is the maximum; inactive = score below 0.9). The method, boiled down:
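Eight-point concentration series, six-hour exposure. Propidium iodide exclusion imaged to assess membrane integrity as a cytotoxicity readout; bidirectional fitting was done with DMSO as negative control and activity baseline.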

Assay [9] is described as follows: CCTE_Harrill_HTTr_Apoptosis_MCF7: CCTE's 6-hour Apoptosis Assessment for the High-Throughput Transcriptomics (HTTr) Platform, in MCF-7 cells cultured in DMEM + 10% fetal bovine serum, Harrill Lab (AID 2284011; active = hit-call score of the fitted dose curve at least 0.9, where 1 is the maximum; inactive = score below 0.9). The method, boiled down:
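MCF-7 (DMEM + 10% FBS), 384-well; 8-pt dilution series, 6 h chemical exposure; caspase-3/7 activation via CellEvent Caspase 3/7 Green, HCI; bidirectional fit vs DMSO.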

Assay [10] has as its system Brachyury (BRA) Protein Expression, Deisenroth Lab, TBXT (gene 6862). The assay is described as follows: CCTE_Deisenroth_DEVTOX-GLR_legacy_Bra: (Legacy) CCTE's DevTox GLR-Endo Assay Evaluation of Brachyury (BRA) Protein Expression, Deisenroth Lab (AID 2284329; active = hit-call score of the fitted dose curve at least 0.9, where 1 is the maximum; inactive = score below 0.9). In outline:
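High-content imaging of fixed RUES2-GLR cells after a 48-hour differentiation with two compound exposures yields percent cells whose Bra signal exceeds pluripotent control median by 5x BMAD; values are baseline-corrected to DMSO.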

The nature of assay [11]: CCTE_Deisenroth_DEVTOX-GLR_legacy_CellCount: (Legacy) Viability Assessment in CCTE's DevTox GLR-Endo Assay, Deisenroth Lab (AID 2284331; active = hit-call score of the fitted dose curve at least 0.9, where 1 is the maximum; inactive = score below 0.9). The note with it: actives raise or lower the signal. The method, boiled down:
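RUES2-GLR human pluripotent cells were seeded 24 h, then differentiated 48 h with two compound doses at 24 h intervals (10-point, 1 nM - 200 uM). Fixed nuclei were imaged and counted; bidirectional fitting versus 0.2% DMSO.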

Assay [12] has as its system SRY-box transcription factor 2 (SOX2) Protein Expression, Deisenroth Lab, SOX2 (gene 6657). The assay is described as follows: CCTE_Deisenroth_DEVTOX-GLR_Endo_SOX2: CCTE's DevTox GLR-Endo Assay Evaluation of SRY-box transcription factor 2 (SOX2) Protein Expression, Deisenroth Lab (AID 2284412). In outline:
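Endpoint is percent SOX2-positive cells (SOX2+ count/total cells) minus 0.2% DMSO control, from high-content imaging of fixed, nuclear-stained RUES2-GLR cells. Dosing twice at 24 h intervals over 48 h differentiation, 1 nM–200 uM in 10 points.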

Assay [13] concerns Brachyury (BRA) Protein Expression, TBXT (gene 6862). The assay is described as follows: CCTE_Deisenroth_DEVTOX-GLR_Endo_BRA: CCTE's DevTox GLR-Endo Assay Evaluation of Brachyury (BRA) Protein Expression, Deisenroth Lab (AID 2284417; active = hit-call score of the fitted dose curve at least 0.9, where 1 is the maximum; inactive = score below 0.9). The method, boiled down: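 Endpoint is the fraction of BRA reporter-positive cells over total nuclei, corrected by subtracting the 0.2% DMSO value. Chemicals (1 nM - 200 uM, 10 points) were dosed twice during 48 h differentiation of RUES2-GLR cells, read by imaging.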

Assay [14] is described as follows: CCTE_Deisenroth_DEVTOX-GLR_Endo_CellCount: Viability Assessment in CCTE's DevTox GLR-Endo Assay, Deisenroth Lab (AID 2284420; active = hit-call score of the fitted dose curve at least 0.9, where 1 is the maximum; inactive = score below 0.9). The method, boiled down: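 Human pluripotent RUES2-GLR line; 24 h pre-seed; 48 h endoderm-directed differentiation; 2 doses, q24h; 10 conc., 1 nM - 200 uM; fix + nuclear dye; 5 fields/well imaged; readout = nuclei count, % change vs 0.2% DMSO; n=4.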

For assay [15], the system named is SRY-box transcription factor 17 (SOX17) Protein Expression, Deisenroth Lab, SOX17 (gene 64321). The assay is described as follows: CCTE_Deisenroth_DEVTOX-GLR_Pluri_SOX17: CCTE's DevTox GLR-Pluri Assay Evaluation of SRY-box transcription factor 17 (SOX17) Protein Expression, Deisenroth Lab (AID 2284427). In outline:
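Human RUES2-GLR pluripotent line; 24 h seeding, 48 h defined-media differentiation, 2 doses q24h, 10 conc 1 nM - 200 uM. Fix, nuclear stain, image 5 fields/well. Endpoint = %SOX17+ minus 0.2% DMSO; n=4.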

Assay [16] deals with SRY-box transcription factor 2 (SOX2) Protein Expression, Deisenroth Lab, SOX2 (gene 6657). The assay is described as follows: CCTE_Deisenroth_DEVTOX-GLR_Pluri_SOX2: CCTE's DevTox GLR-Pluri Assay Evaluation of SRY-box transcription factor 2 (SOX2) Protein Expression, Deisenroth Lab (AID 2284428; active = hit-call score of the fitted dose curve at least 0.9, where 1 is the maximum; inactive = score below 0.9). In outline:
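Steps: seed RUES2-GLR cells for 24 h; start 48 h differentiation in defined media; dose test chemicals at 0 and 24 h (1 nM–200 uM); fix, stain nuclei, image; compute SOX2+ percentage against 0.2% DMSO wells.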

The test system of assay [17] is Brachyury (BRA) Protein Expression, Deisenroth Lab, TBXT (gene 6862). The assay is described as follows: CCTE_Deisenroth_DEVTOX-GLR_Pluri_BRA: CCTE's DevTox GLR-Pluri Assay Evaluation of Brachyury (BRA) Protein Expression, Deisenroth Lab (AID 2284429). In outline: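 Mesoderm readout after 48 h differentiation of human RUES2-GLR cells, dosed twice (24-h intervals) at 1 nM - 200 uM. BRA+ frequency from fluorescence imaging of fixed, nuclear-stained cells, DMSO-corrected.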

Assay [18] can be described thus: CCTE_Deisenroth_DEVTOX-GLR_Pluri_CellCount: Viability Assessment in CCTE's DevTox GLR-Pluri Assay Evaluation of Total Cell Counts, Deisenroth Lab (AID 2284430; active = hit-call score of the fitted dose curve at least 0.9, where 1 is the maximum; inactive = score below 0.9). The method, boiled down: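 Cytotoxicity readout: fluorescent nuclei counts by high-content imaging, expressed as percent change relative to 0.2% DMSO. Human RUES2-GLR pluripotent line differentiated 48 h, dosed twice at 24-h intervals across 1 nM - 200 uM (10 points).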

Sequence of Cellular tumor antigen p53 (Homo sapiens) (P04637 whole entry, looked up): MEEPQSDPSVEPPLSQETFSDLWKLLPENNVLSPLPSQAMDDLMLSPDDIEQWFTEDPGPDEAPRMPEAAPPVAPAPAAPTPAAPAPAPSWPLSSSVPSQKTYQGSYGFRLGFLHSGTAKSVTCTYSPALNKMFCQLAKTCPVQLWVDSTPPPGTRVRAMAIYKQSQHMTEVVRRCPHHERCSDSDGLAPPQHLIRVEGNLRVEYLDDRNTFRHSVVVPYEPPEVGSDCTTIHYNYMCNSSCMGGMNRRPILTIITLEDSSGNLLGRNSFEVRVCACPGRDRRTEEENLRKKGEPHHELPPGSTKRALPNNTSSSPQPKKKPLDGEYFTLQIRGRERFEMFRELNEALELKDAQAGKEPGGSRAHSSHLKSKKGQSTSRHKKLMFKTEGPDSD

As to `CN1[C@@H]2CC[C@H]1CC(NC(=O)n1c(=O)[nH]c3ccccc31)C2` (stereo partly drawn), the molecule was classed as inactive in assay [1], in [2], in assay [3], in [4], in assay [5] and in assay [6].

As for `O=C(OCC(COC(=O)c1ccccc1)(COC(=O)c1ccccc1)COC(=O)c1ccccc1)c1ccccc1`, the molecule was classed as inactive in [1], in assay [2], in assay [4], in assay [5] and in assay [6]. Moreover, the AC50 in assay [3] was 54.3 µM (active).

As for `CCn1cc(C(=O)O)c(=O)c2cc3c(cc21)OCO3`, the call in [1], in [2], in assay [3], in [4], in assay [7] and in assay [6] was inactive. For the same molecule, the outcome in assay [8] and in assay [9] was inactive.

For `CC(CCc1ccccc1)NCC(O)c1ccc(O)c(C(N)=O)c1` (stereo not drawn), the call in assay [1], in assay [2], in assay [3], in assay [4], in assay [7] and in [6] was inactive. The outcome in [8] and in assay [9] was inactive.

Take `O=C1CC[C@@H](C(=O)N2CSC[C@H]2C(=O)O)N1` ([pGlu]-[Thz]-OH): the molecule was classed as inactive in [1], in assay [2], in [3] and in assay [5].

`CN1CCN2c3ccccc3Cc3ccccc3C2C1` (stereo not drawn): the AC50 is 38.9 µM (active) in assay [1]; 44.4 µM (active) in assay [2]; 37.8 µM (active) in assay [4]; 43.6 µM (active) in assay [6]; 52.7 µM (active) in assay [10]; 36.5 µM (active) in [11]. In addition, the half-maximal activity concentration (AC50) is 89.7 µM (active) in [12]; 71.3 µM (active) in assay [13]; 36.4 µM (active) in assay [14]; 57 µM (active) in assay [15]; 24.3 µM (active) in [16]; 100 µM (active) in assay [17]. Moreover, the AC50 in [18] is 0.877 µM (active). Moreover, the outcome in assay [3] and in assay [7] was inactive.

As to `NCC[C@H](O)C(=O)N[C@@H]1C[C@H](N)[C@@H](O[C@H]2O[C@H](CN)CC[C@H]2N)[C@H](O)[C@H]1O[C@H]1O[C@H](CO)[C@@H](O)[C@H](N)[C@H]1O`, the call in assay [1], in assay [2], in [3], in assay [4] and in [6] was inactive.

Regarding `OC[C@H]1O[C@@H](n2cnc3c2NC=NC[C@H]3O)C[C@@H]1O`, the molecule was called inactive in assay [1], in assay [2], in [3], in assay [4], in assay [7] and in assay [6].

For the origin of these results see PubChem BioAssay (EPA / NIEHS).
